# Test results reported in PubChem BioAssay (NCATS).
# Inconclusive results are not listed. Unmarked numbers belong to inactive results. The call rests on the fitted dose curve; in most records, active means well fitted inhibition curve with a large enough effect; inconclusive means small, poorly fitted or top-dose-only effect; inactive means flat fitted curve, though single readings scatter.
# Molecular target: Calcium and integrin-binding protein 1 (Homo sapiens) (UniProt Q99828)
# Experiment: Primary qHTS for Identification of Calcium Integrin Binding Protein 1 (CIB1) Competitor (AID 1508620);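 further: GST tagged CIB1 binding a fluorescein labelled alphaIIb integrin peptide tracer; top concentration of the series differs between compounds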
# Settings: CIB1-GST / FITC-alphaIIb peptide fluorescence polarization; series mostly up to 114 µM; activity change, negative = inhibition: at the top concentration
# Summary of the method: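 Fluorescence polarization competition: CIB1-GST (1 uM final) preincubated with compound 15 min at room temperature, then FITC-labeled alphaIIb peptide (100 nM final) added for another 15 min. Polarization read at Ex 480/Em 540.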
# On the % scale 0 is the no-effect control and ±100 the full control effect.
# Chain of Calcium and integrin-binding protein 1 (Homo sapiens) (Q99828 whole entry, looked up): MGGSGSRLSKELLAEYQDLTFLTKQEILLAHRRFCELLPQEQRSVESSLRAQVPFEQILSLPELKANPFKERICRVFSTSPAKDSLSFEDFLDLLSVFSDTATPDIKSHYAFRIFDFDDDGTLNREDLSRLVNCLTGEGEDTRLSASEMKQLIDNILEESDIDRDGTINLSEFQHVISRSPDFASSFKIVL
row,Structure (SMILES),"activity change, negative = inhibition"
1,c1ccc2[nH]c(-c3ccc(NCc4ccc5c(c4)OCCO5)cc3)nc2c1,3.15%
2,Cc1ccnc(NC(=S)NCCN(C)c2cccc(C(F)(F)F)c2)c1,-4.66%
3,COc1ccc(C2=Nn3c(nnc3-c3ccccc3C)SC2)cc1,-2.45%
4,Cc1ccc(NC(=O)Nc2nnc(-c3ccncc3)s2)cc1C,-3.68%
5,O=C1CCc2cc(S(=O)(=O)Nc3ccccn3)ccc2N1,1.63%
6,COc1cccc(-c2csc(N3CCC(C(N)=O)CC3)n2)c1,-0.068%
7,Cc1ccc(Nc2nc(C#N)nc(NC3CCCC3)n2)cc1,3.33%
8,CC(=O)Nc1sc2c(c1-c1ccc(N(C)C)cc1)CCNC2,-29.3%
9,O=C(Nc1ccc(-c2nc3ccccc3[nH]2)cc1)c1ccncc1,2.59%
10,CC(C)(C)OC(=O)N1CCN(c2ccc(NCc3ccc(-c4ccc(C#N)cc4)s3)cc2)CC1,-4.58%
11,Cc1ccc(-c2ccc(=O)n(CCNC(C)c3ccco3)n2)cc1 (centres undefined),-11.7%
12,Cc1cc(-c2ccccc2)n2ncc(C(=O)Nc3ccc(Cl)c(Cl)c3)c2n1,3.28%
13,CC(=O)Nc1ccc(C(=O)Nc2ccc(-c3nc4ccccc4[nH]3)cc2)cc1,-5.06%
14,Cc1ccc(NC(=O)c2cnn3c(C)cc(C)nc23)c(C)c1,2.89%
15,O=C1CC(c2ccccc2)CC2=C1C1(CCCC1)N=C(Nc1nc3ccccc3o1)N2 (centres undefined),0.731%
16,Cc1ccc2nc3sc(C(=O)NC4CCC(O)CC4)cc3cc2c1 (centres undefined),-0.684%
17,CC(=O)Nc1sc2c(c1C(=O)O)CCNC2,1.07%
18,CCOc1ccc(C(=O)Nc2ccc(-c3nn[nH]n3)cc2)cc1[N+](=O)[O-],-15.1%
19,CC(=O)N1CCN(c2ccc(NCc3cccc(C)c3)cc2)CC1,-15.5%
20,COc1cccc(C2c3c(ncn(-c4ccccc4-c4ccccc4)c3=N)Oc3ccc4ccccc4c32)c1 (centres undefined),9.35%

row,Structure (SMILES),"activity change, negative = inhibition"
1,FC(F)(F)c1cc(-c2ccc(CNc3nc(-c4ccccc4C(F)(F)F)nc4ccccc34)cc2)ccc1Cl,5.16%
2,Cc1cc(-c2nnc3n2CCCCCCC3)c(C)n1-c1ccccc1,3.25%
3,Cc1ccc(CCCn2c(CCNC(=O)C3CCCCC3)nc3ccccc32)cc1,-0.956%
4,CCc1ccc(NC(=O)c2cnn3c(C)cc(C)nc23)cc1,-4.12%
5,CC(C)(C)OC(=O)N1CCN(c2ccc(NCc3cnc(-c4ccc(C#N)cc4)o3)cc2)CC1,-0.444%
6,O=C(/C=C/c1ccccc1Cl)Nc1cccc([S+](=O)([O-])Nc2ccccc2F)c1,7.32%
7,O=C(OCC#CCSc1nnc(-c2ccc3ccccc3c2)o1)c1ccsc1,2.86%
8,CCOc1ccc(CCNC(=O)c2ccc3[nH]ccc3c2)cc1OCC,0.152%
9,CCOC(=O)c1[nH]c2c(c1C)CCC(c1ccco1)C2 (centres undefined),-3.07%
10,CC(C)(C)N[S+](=O)([O-])c1cccc(-c2nnc(SCc3ccc(C(=O)O)cc3)n2-c2ccc(F)cc2)c1,1.44%
11,COc1ccc(-c2c(NC(C)=O)sc3c2CCNC3)cc1,3.02%
12,CCCN(C)c1ncnc2ccc(-c3ccc4c(c3)OCO4)cc12,-0.106%
13,COc1cc(-c2ccc3ncnc(NCCc4cnc[nH]4)c3c2)cc(OC)c1OC,-3.32%
14,COc1ccc(NC(=O)CN(C)C(=O)c2cc3c(s2)CCC3)cc1,0.74%
15,O=[S+]([O-])(c1ccc(-c2ccccc2)cc1)N1CCN([S+](=O)([O-])c2ccc3c(c2)OCCO3)CC1,7.85%
16,COc1ccc(C2Nc3ccccc3C(=O)N2Cc2ccccc2)cc1OCc1ccc(NC(C)=O)cc1 (centres undefined),1.35%
17,Cc1ccc(NS(=O)(=O)c2ccc(N3CCCC3=O)cc2)cc1C,4.41%
18,O=c1c2ccccc2nc2sc(Nc3cccc(N4CCNCC4)c3)nn12,-10.8%
19,CC(C)CN1CC2=C(C1=O)C(c1ccccc1Cl)N=C(Nc1nc3ccccc3o1)N2 (centres undefined),-0.571%
